The text below walks through data of the supplement of paper PMC9694430.

In this test the test system is LOC_OS05G07850-cb002. Nature of the test: thermal shift delta Tm vs DMSO control; higher = stronger stabilization (binding). Conditions: 12.5 µM; protein concentration 2 µM. The essentials: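 Rice kinase domain constructs were expressed in E. coli, purified, and tested by differential scanning fluorimetry with compound added in DMSO. Each well of a 96-well plate held 19.5 μl of 2 μM kinase in 100 mM potassium phosphate pH 7.5, 150 mM NaCl, 10% glycerol and 5 × SYPRO Orange, and fluorescence was read from 25°C to 95°C at 0.05°C/s. The melting temperature shift is the mean of triplicates, taken against protein with DMSO alone after Boltzmann fitting.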
Turning to `O=C1NC(=O)C(c2ccccc2[N+](=O)[O-])=C1Nc1ccc(O)c(Cl)c1`, the “thermal shift delta Tm” value was 4.16 °C.
On to `CCOc1cc2ncc(C#N)c(Nc3ccc(OCc4ccccn4)c(Cl)c3)c2cc1NC(=O)/C=C/CN(C)C` [Neratinib (HKI-272)], for which the “thermal shift delta Tm” value amounted to 2.1 °C.
To `CCCS(=O)(=O)Nc1ccc(F)c(C(=O)c2c[nH]c3ncc(-c4ccc(Cl)cc4)cc23)c1F` [Vemurafenib (PLX4032, RG7204)] belongs 10.3 °C; to `Cc1cn(-c2cc(NC(=O)c3ccc(C)c(Nc4nccc(-c5cnccn5)n4)c3)cc(C(F)(F)F)c2)cn1` [Radotinib], -1.11 °C; to `OC(c1cc(-c2ccc(Cl)cc2)nc2ccccc12)C1CCCCN1` (stereo not drawn) [Vacquinol-1], 3.49 °C.
For `Cc1cc(CS(=O)(=O)c2ccccc2)cc(OCc2ccc(CN3CCC[C@@H]3CO)cc2)c1`, the “thermal shift delta Tm” value was -0.44 °C.
With `Clc1ccc(Nc2nnc(Cc3ccncc3)c3ccccc23)cc1` [Vatalanib (PTK787) 2HCl], the “thermal shift delta Tm” value is -0.28 °C.
In the case of `CN1CCN(c2ccc(Nc3cc(-c4cccc(-n5ccc6cc(C7CC7)cc(F)c6c5=O)c4CO)cn(C)c3=O)nc2)CC1`, the “thermal shift delta Tm” value is 2.96 °C.
Regarding `O=C1NC(=O)[C@@H](c2cn3c4c(cccc24)CCC3)[C@@H]1c1c[nH]c2ccccc12` [Tivantinib (ARQ 197)], the “thermal shift delta Tm” value was found to be 0.25 °C.
In the case of `COc1cc(-c2cc(-c3ccc(N4CCNCC4)cc3)cnc2C)cc(OC)c1OC`, the “thermal shift delta Tm” value amounted to 3.83 °C.
`Cn1ncc(Cl)c1-c1cc(C(=O)N[C@H](CN)Cc2ccc(F)c(F)c2)oc1Cl`: the “thermal shift delta Tm” value amounted to 1.08 °C.
Regarding `C[C@H](Nc1ncnc2nc[nH]c12)c1cc2cccc(Cl)c2c(=O)n1-c1ccccc1` [Duvelisib (IPI-145, INK1197)], the “thermal shift delta Tm” value came to 0.17 °C.
Take `COc1cc2ncnc(Nc3ccc(F)c(Cl)c3)c2cc1OCCCN1CCOCC1` [Gefitinib (ZD1839)]: the “thermal shift delta Tm” value was found to be 9.4 °C.
To `C[C@@H](N)c1ccc(C(=O)Nc2ccnc3[nH]ccc23)cc1` belongs 3.37 °C.
On to `Cc1ccc(C(=O)Nc2cccc(C(F)(F)F)c2)cc1Nc1nc(-c2cccnc2)nc2c1cnn2C`, for which the “thermal shift delta Tm” value stood at 0.03 °C.
Turning to `O=C1NC(=O)/C(=C/c2ccc3nccc(-c4ccncc4)c3c2)S1`, the “thermal shift delta Tm” value was 8.62 °C.
Regarding `Oc1c2ccccc2c2c3c(cccc13)N=N2`, the “thermal shift delta Tm” value is 9.83 °C.
As to `C=CC(=O)Nc1ccc2ncnc(Nc3cccc(Br)c3)c2c1`, the “thermal shift delta Tm” value stood at 0.86 °C.
For `COc1cc2nccc(Oc3ccc(NC(=O)NC4CC4)c(Cl)c3)c2cc1C(N)=O` [Lenvatinib (E7080)], the “thermal shift delta Tm” value is 3.32 °C.
Consider `CN1CCCN(C(=O)c2cccc(-c3ccc(/C=C4/C(=O)Nc5ccc(Cl)cc54)o3)c2)CC1`, for which the “thermal shift delta Tm” value came to 6.78 °C.
As to `CCc1cnn2c(NCc3ccc[n+]([O-])c3)cc(N3CCCC[C@H]3CCO)nc12`, the “thermal shift delta Tm” value came out at 2 °C.
For the compound `O=C(Nc1ccc(OC(F)(F)F)cc1)c1sccc1NCc1ccnc2ccccc12`, the “thermal shift delta Tm” value is 2.25 °C.
Next, `CCOC(=O)c1cnc2ccc(-c3cncc(NS(=O)(=O)c4ccccc4)c3)cn12`: 3.75 °C.
In the case of `CCCNC(=O)Nc1ccc(Oc2ncnc3cc(OC)c(OC)cc23)cc1Cl`, the “thermal shift delta Tm” value is 5.45 °C.
As for `Cc1cc(Nc2ncnc3ccc(-c4ccc(CNCCS(C)(=O)=O)o4)cc23)ccc1Oc1ccn2ncnc2c1` [HER2-Inhibitor-1], the “thermal shift delta Tm” value was 6.61 °C.
With `COc1cc2c(Oc3ccc(NC(=O)C4(C(=O)Nc5ccc(F)cc5)CC4)cc3F)ccnc2cc1OCCCN1CCOCC1`, the “thermal shift delta Tm” value came to 13.9 °C.
Consider `Cn1cc(-c2ccc3c(c2)CCN3C(=O)Cc2cccc(C(F)(F)F)c2)c2c(N)ncnc21`, for which the “thermal shift delta Tm” value stood at 6.67 °C.
For `O=C(c1ccc(Nc2nccc(-c3cc4ccccc4s3)n2)cc1)N1CCC(N2CCCC2)CC1` [IKK-16 (IKK Inhibitor VII)], the “thermal shift delta Tm” value is 15.2 °C.
Consider `Cc1cc(NC(=O)c2cccc(NC(=O)/C=C/CN(C)C)c2)ccc1Nc1nccc(-c2cccnc2)n1`, for which the “thermal shift delta Tm” value was 2.7 °C.
On to `CC(C)[C@H](CO)Nc1nc(Nc2cccc(Cl)c2)c2ncn(C(C)C)c2n1` [Purvalanol A], for which the “thermal shift delta Tm” value came out at 4.54 °C.
Next, `C=CC(=O)Nc1cccc(Nc2nc(Nc3ccc(OCCOC)cc3)ncc2F)c1`: 12.6 °C; `Cc1c(C(=O)Nc2ccc(Oc3ccnc4[nH]cc(-c5ccccc5)c34)c(F)c2)c(=O)n(-c2ccc(F)cc2)n1C`: 14.4 °C; `COc1cc(Nc2ncc(F)c(Nc3ccc4c(n3)N(COP(=O)(O)O)C(=O)C(C)(C)O4)n2)cc(OC)c1OC` [Fostamatinib (R788)]: 12 °C.
Next, `CC(C)c1c2cc(-c3ccnc(NC4CCC(NC5CCOCC5)CC4)n3)ccc2nn1C` (stereo not drawn): 6.4 °C; `Cc1nc2ccc(-n3ncc(C(=O)c4cc5ccccc5[nH]4)c3N)cc2[nH]1`: 2.01 °C.
For `COc1cc2ncnc(Sc3nnc(C)s3)c2cc1OC`, the “thermal shift delta Tm” value was 4.44 °C.
For the compound `CCOc1cn(-c2ccc(F)cc2C)nc1C(=O)Nc1ccc(Oc2ccnc3cc(OC)c(OC)cc23)c(F)c1`, the “thermal shift delta Tm” value amounted to 11.1 °C.
To `COc1ccc([C@@H]2OC[C@H]3[C@@H]2CO[C@@H]3c2ccc(O[C@@H]3O[C@H](CO)[C@@H](O)[C@H](O)[C@H]3O)c(OC)c2)cc1OC` [Forsythin] belongs -0.42 °C.
